Experimental data taken from the antibiotic and cytotoxicity screens of Wong et al. (2023).
Screen size: about 39,000 compounds; about 3,300 (8.5%) were called active. Only a selection was taken, and actives are over-represented in it overall.

System: HepG2
Assay: cytotoxicity call (relative viability < 0.9)
Settings: 10 µM

**Q.** `CC(C)(C)[S@](=O)N1Cc2cc(C(=O)N3CCCCC3)nc(-c3cccc(-c4ccccc4F)c3)c2[C@@H]1CCO` was tested. Which cytotoxicity call did it give?
**A.** inactive

**Q.** For `COc1ccc(-c2oc3cc(OC)c(OC)c(OC)c3c(=O)c2OC)cc1OC`, which cytotoxicity call is on record?
**A.** active

**Q.** For `COc1ccc(NC(=O)Nc2ccc3c(c2)C(=O)N([C@H](C)CO)C[C@H](C)[C@@H](CN(C)S(=O)(=O)c2ccccc2)OCCCC[C@@H](C)O3)cc1`, which cytotoxicity call is on record?
**A.** inactive

**Q.** For `Cc1noc(C)c1NC(=O)Nc1ccc2c(c1)C(=O)N([C@@H](C)CO)C[C@H](C)[C@H](CN(C)C(=O)Nc1ccc3c(c1)OCO3)OCCCC[C@H](C)O2`, which cytotoxicity call is on record?
**A.** inactive

**Q.** Which cytotoxicity call does the source give for `COc1ccc([Si](C)(C)[C@@H]2[C@@H](CCOC(=O)NCCCCCC(=O)NO)O[C@@]3(C(=O)N(Cc4ccccc4)c4ccc(NC(=O)[C@@H](C)OC(=O)NCCCCCC(=O)NO)cc43)[C@H]2C)cc1` here?
**A.** inactive

**Q.** How did the cytotoxicity call turn out when `CCCNC(=O)N1C[C@H](C)[C@@H](OC)CN(C)C(=O)c2cc(NS(=O)(=O)CC(F)(F)F)ccc2OC[C@H]1C` was run?
**A.** inactive

**Q.** How did the cytotoxicity call turn out when `C[C@@H]1CCCCO[C@H](CN(C)Cc2ccc(C(F)(F)F)cc2)[C@@H](C)CN([C@H](C)CO)C(=O)c2cc(NC(=O)Cc3ccccc3)ccc2O1` was run?
**A.** inactive

**Q.** `C[C@H]1CN([C@@H](C)CO)C(=O)c2cccc(NC(=O)c3nc4ccccc4s3)c2O[C@@H]1CN(C)S(C)(=O)=O` was tested. Which cytotoxicity call did it give?
**A.** inactive

**Q.** With `C[C@H]1CN([C@@H](C)CO)C(=O)Cc2cc(NS(=O)(=O)c3ccc(Cl)cc3)ccc2O[C@@H]1CN(C)Cc1ccc(Oc2ccccc2)cc1` as the molecule, how does the cytotoxicity call read?
**A.** active

**Q.** Which cytotoxicity call does the source give for `O=C1CN(c2ccccc2)C=NN1` here?
**A.** inactive

**Q.** How did the cytotoxicity call turn out when `Cc1noc(C)c1NC(=O)Nc1ccc2c(c1)C(=O)N([C@@H](C)CO)C[C@H](C)[C@@H](CN(C)Cc1ccc(Cl)c(Cl)c1)OCCCC[C@H](C)O2` was run?
**A.** inactive

**Q.** Which cytotoxicity call does the source give for `Cc1ccc2nc(SCc3c(C)c(C)cc(C)c3C)[nH]c2c1` here?
**A.** inactive

**Q.** For `COc1cccc(C#Cc2cnc3c(c2)C(=O)N([C@H](C)CO)C[C@@H](C)[C@@H](CN(C)C(=O)C2CCOCC2)O3)c1`, which cytotoxicity call is on record?
**A.** inactive

**Q.** `CN(C)CC(=O)N[C@H]1CC[C@@H](CC(=O)NCCN2CCCCC2)O[C@@H]1CO` was tested. Which cytotoxicity call did it give?
**A.** inactive

**Q.** `C[C@H](CO)N1C[C@H](C)[C@H](CN(C)S(=O)(=O)c2ccccc2F)Oc2ncc(C#Cc3cccnc3)cc2C1=O` was tested. Which cytotoxicity call did it give?
**A.** inactive

**Q.** Which cytotoxicity call does the source give for `CN(C)CC#Cc1ccc([C@@H]2[C@H](CO)N3CCCCN(C(=O)CN(C)C)C[C@@H]23)cc1` here?
**A.** inactive

**Q.** For `CCCC#Cc1ccc2c(c1)O[C@@H](CN(C)S(=O)(=O)c1cccc(F)c1)[C@@H](C)CN([C@@H](C)CO)S2(=O)=O`, which cytotoxicity call is on record?
**A.** inactive

**Q.** `C[C@@H]1CCCCO[C@@H](CN(C)S(=O)(=O)c2cn(C)cn2)[C@@H](C)CN([C@H](C)CO)C(=O)c2cc(N(C)C)ccc2O1` was tested. Which cytotoxicity call did it give?
**A.** inactive

**Q.** How did the cytotoxicity call turn out when `C[C@@H]1CN([C@@H](C)CO)C(=O)Cc2cc(NS(=O)(=O)c3ccc(Cl)cc3)ccc2O[C@H]1CN(C)Cc1ccc(-c2ccccc2)cc1` was run?
**A.** active

**Q.** For `C[C@@H]1CN([C@@H](C)CO)C(=O)c2cc(NC(=O)Nc3ccc(C(F)(F)F)cc3)ccc2O[C@H]1CN(C)C(=O)Nc1ccc(C(F)(F)F)cc1`, which cytotoxicity call is on record?
**A.** inactive

**Q.** Which cytotoxicity call does the source give for `Cc1noc(C)c1S(=O)(=O)Nc1ccc2c(c1)CC(=O)N([C@@H](C)CO)C[C@@H](C)[C@H](CN(C)Cc1ccc(Oc3ccccc3)cc1)O2` here?
**A.** inactive

**Q.** How did the cytotoxicity call turn out when `CO[C@H]1O[C@H](CO)[C@@H](OC(=O)Nc2ccccc2-c2ccccc2)[C@H](OC(=O)Nc2ccccc2-c2ccccc2)[C@@H]1OC(=O)Nc1ccccc1-c1ccccc1` was run?
**A.** inactive

**Q.** With `C[C@H]1CC/C=C\[C@H]2O[C@@]34C=CCN(CCN5CCOCC5)C(=O)[C@H]3N(CCO)C(=O)[C@@H]4[C@@H]2C(=O)O1` as the molecule, how does the cytotoxicity call read?
**A.** inactive

**Q.** Which cytotoxicity call does the source give for `C[C@@H]1CN([C@H](C)CO)C(=O)c2cc(NC(=O)Nc3ccc4c(c3)OCO4)ccc2O[C@H]1CN(C)Cc1ccc(Oc2ccccc2)cc1` here?
**A.** inactive

**Q.** How did the cytotoxicity call turn out when `COc1ccc(CN(C)C[C@H]2Oc3ccc(NC(=O)CCCCCC(=O)Nc4ccccc4N)cc3C(=O)N([C@H](C)CO)C[C@H]2C)cc1` was run?
**A.** inactive

**Q.** How did the cytotoxicity call turn out when `C[C@H](CO)N1C[C@H](C)[C@@H](CN(C)C(=O)Nc2ccc(C(F)(F)F)cc2)Oc2ccc(NC(=O)Cc3cn(C)c4ccccc34)cc2CC1=O` was run?
**A.** inactive

**Q.** `CC(C)NC(=O)N(C)C[C@@H]1Oc2c(NS(=O)(=O)c3ccc(F)cc3)cccc2C(=O)N([C@H](C)CO)C[C@@H]1C` was tested. Which cytotoxicity call did it give?
**A.** inactive

**Q.** How did the cytotoxicity call turn out when `C[C@@H]1CN([C@@H](C)CO)C(=O)c2c(c3ccccc3n2C)-c2ccccc2CO[C@@H]1CN(C)Cc1ccc(-c2ccccc2)cc1` was run?
**A.** inactive

**Q.** `C[C@H](CO)N1C[C@H](C)[C@H](CN(C)C(=O)Nc2ccc3c(c2)OCO3)Oc2ccc(N(C)C)cc2CC1=O` was tested. Which cytotoxicity call did it give?
**A.** inactive

**Q.** How did the cytotoxicity call turn out when `C[C@H]1CCCCO[C@H](CN(C)S(=O)(=O)c2ccc(Cl)cc2)[C@@H](C)CN([C@@H](C)CO)C(=O)c2cc(NC(=O)Nc3cccc4ccccc34)ccc2O1` was run?
**A.** inactive

**Q.** `C[C@@H]1CN([C@@H](C)CO)C(=O)c2cc(NC(=O)Nc3ccccc3)ccc2O[C@@H](C)CCCCO[C@H]1CN(C)S(=O)(=O)c1cccc(F)c1` was tested. Which cytotoxicity call did it give?
**A.** inactive

**Q.** For `COC1C(O)CC(=O)OC(C)CC=CC=CC(OC2CCC(N(C)C)C(C)O2)C(C)CC(CC=O)C1OC1OC(C)C(OC2CC(C)(O)C(O)C(C)O2)C(N(C)C)C1O` (stereo not drawn), which cytotoxicity call is on record?
**A.** active

**Q.** With `COc1ccc([C@H]([C@@H](O)Cc2ccccc2)N(CC#C[C@@H](O[Si](c2ccccc2)(c2ccccc2)C(C)(C)C)c2ccccc2)[C@@H](Cc2ccccc2)C(OC)OC)cc1` as the molecule, how does the cytotoxicity call read?
**A.** inactive

**Q.** With `COc1cccc(OCc2ccc(Cn3nc(NC(=O)Nc4c(OC)cccc4OC)c4ccccc43)cc2)c1` as the molecule, how does the cytotoxicity call read?
**A.** inactive

**Q.** For `C[C@@H]1CCCCO[C@H](CN(C)S(=O)(=O)c2ccc(Cl)cc2)[C@@H](C)CN([C@@H](C)CO)C(=O)c2cc(NC(=O)c3ccncc3)ccc2O1`, which cytotoxicity call is on record?
**A.** active

**Q.** Which cytotoxicity call does the source give for `COc1ccc(NC(=O)Nc2ccc3c(c2)C(=O)N([C@@H](C)CO)C[C@H](C)[C@@H](CN(C)Cc2ccc(C(F)(F)F)cc2)O3)cc1` here?
**A.** active

**Q.** How did the cytotoxicity call turn out when `C[C@@H]1CN([C@@H](C)CO)C(=O)c2c(c3ccccc3n2C)-c2ccccc2CO[C@H]1CN(C)Cc1cccc(C(F)(F)F)c1` was run?
**A.** inactive

**Q.** `CC12CC(OC1=O)C1(C)CCC3(C)C(=CCC4C5(C)CCC(O)C(C)(C)C5CCC43C)C1C2` (stereo not drawn) was tested. Which cytotoxicity call did it give?
**A.** inactive

**Q.** How did the cytotoxicity call turn out when `C[C@@H]1CCCCO[C@@H](CN(C)C(=O)Nc2cccc3ccccc23)[C@@H](C)CN([C@H](C)CO)C(=O)c2cc(NC(=O)Nc3ccc(C(F)(F)F)cc3)ccc2O1` was run?
**A.** inactive

**Q.** For `Cc1noc(N)c1C(=O)O`, which cytotoxicity call is on record?
**A.** inactive

**Q.** For `CC(=O)N[C@@H](Cc1ccccc1)C(=O)NN`, which cytotoxicity call is on record?
**A.** inactive

**Q.** With `C[C@@H]1CCCCO[C@@H](CN(C)S(=O)(=O)c2ccc(Cl)cc2)[C@H](C)CN([C@H](C)CO)C(=O)c2cc(NC(=O)Cc3ccccc3)ccc2O1` as the molecule, how does the cytotoxicity call read?
**A.** active

**Q.** `COc1ccc(S(=O)(=O)Nc2ccc3c(c2)[C@@H]2C[C@@H](CC(=O)NCC4CC4)O[C@H](CO)[C@@H]2O3)cc1` was tested. Which cytotoxicity call did it give?
**A.** inactive

**Q.** Which cytotoxicity call does the source give for `CC(C)(C)[S@@](=O)N1Cc2cc(C(=O)N3CCCCC3)nc(-c3cccc(-c4cccc(C#N)c4)c3)c2[C@H]1CCO` here?
**A.** inactive

**Q.** Which cytotoxicity call does the source give for `COC1CC(OC2C(C)OC(OC3C(C)=CCC4CC(CC5(C=CC(C)C(C6CCCCC6)O5)O4)OC(=O)C4C=C(C)C(O)C5OCC(=CC=CC3C)C45O)CC2OC)OC(C)C1O` (stereo not drawn) here?
**A.** inactive

**Q.** How did the cytotoxicity call turn out when `CCCc1cc(C)[nH]c(=O)c1CNC(=O)c1cc(-c2ccc(N3CCN(C(C)C)CC3)nc2)cc2c1cnn2C(C)C` was run?
**A.** active

**Q.** `Cc1noc(C)c1S(=O)(=O)Nc1ccc2c(c1)CC(=O)N([C@@H](C)CO)C[C@H](C)[C@H](CN(C)S(=O)(=O)c1ccc(F)cc1)O2` was tested. Which cytotoxicity call did it give?
**A.** inactive

**Q.** How did the cytotoxicity call turn out when `CCN(CC)CCOc1ccc(C(=C(Cl)c2ccccc2)c2ccccc2)cc1.O=C(O)CC(O)(CC(=O)O)C(=O)O` was run?
**A.** active

**Q.** With `Cc1noc(C)c1S(=O)(=O)Nc1ccc2c(c1)C(=O)N([C@H](C)CO)C[C@@H](C)[C@@H](CN(C)Cc1ccccc1)O2` as the molecule, how does the cytotoxicity call read?
**A.** inactive

**Q.** For `C[C@@H]1CCCCO[C@H](CN(C)C(=O)Nc2cccc3ccccc23)[C@H](C)CN([C@@H](C)CO)C(=O)c2cc(NC(=O)c3ccccc3)ccc2O1`, which cytotoxicity call is on record?
**A.** inactive

**Q.** `C[C@H](CO)N1C[C@H](C)[C@@H](CN(C)Cc2ccc(Oc3ccccc3)cc2)Oc2ccc(NC(=O)Cc3cn(C)c4ccccc34)cc2CC1=O` was tested. Which cytotoxicity call did it give?
**A.** inactive

**Q.** `COCCOC(=O)N1C(=O)[C@@]2(c3cc(C#Cc4ccc(OC)cc4)ccc31)[C@H](C(=O)N1CCCCCCC1)[C@H]1C(=O)O[C@H](c3ccccc3)[C@H](c3ccccc3)N1[C@@H]2c1ccc(O)cc1` was tested. Which cytotoxicity call did it give?
**A.** inactive

**Q.** Which cytotoxicity call does the source give for `CC(=O)O[C@@H]1[C@@H]2C[C@@H]([C@H]1OC(C)=O)[C@@H]1C(=O)N(C)C(=O)[C@@H]21` here?
**A.** active

**Q.** `C[C@@H]1CN([C@H](C)CO)C(=O)c2cc(NC(=O)Nc3cccc4ccccc34)ccc2O[C@@H]1CN(C)Cc1ccc(-c2ccccc2)cc1` was tested. Which cytotoxicity call did it give?
**A.** active

**Q.** How did the cytotoxicity call turn out when `C[C@@H]1CCCCO[C@@H](CN(C)Cc2ccc(Cl)c(Cl)c2)[C@@H](C)CN([C@@H](C)CO)C(=O)c2cc(NS(=O)(=O)c3cccs3)ccc2O1` was run?
**A.** active

**Q.** `COc1ccc2c3c(n(c2c1)C)[C@@H](CO)N(C[C@]13CN(C1)C(=O)c1ccncc1)C(=O)C1CCCCC1` was tested. Which cytotoxicity call did it give?
**A.** inactive

**Q.** `Cc1ccc(NC2=CC(=O)C[C@H](c3ccc(Cl)cc3)C2)cc1` was tested. Which cytotoxicity call did it give?
**A.** inactive

**Q.** `CCNC(=O)C[C@H]1CC[C@@H](NC(=O)C2CC2)[C@@H](CO)O1` was tested. Which cytotoxicity call did it give?
**A.** inactive

**Q.** How did the cytotoxicity call turn out when `C[C@@H]1CN([C@H](C)CO)C(=O)c2cc(NS(=O)(=O)c3cccs3)ccc2O[C@@H]1CN(C)C(=O)Nc1cccc2ccccc12` was run?
**A.** inactive

**Q.** How did the cytotoxicity call turn out when `C[C@H](CO)N1C[C@H](C)[C@H](CN(C)C(=O)Cc2ccccc2)OCCCC[C@H](C)Oc2ccc(NC(=O)Nc3ccc4c(c3)OCO4)cc2C1=O` was run?
**A.** active

**Q.** For `C[C@H](CO)N1C[C@H](C)[C@H](CN(C)CC2CC2)OCCCC[C@H](C)Oc2ccc(NC(=O)Nc3ccc(F)cc3)cc2C1=O`, which cytotoxicity call is on record?
**A.** inactive

**Q.** For `O=C(N[C@H](c1ccc(F)cc1)c1ccc2ccccc2n1)C1CCN(Cc2ccc3ccccc3n2)CC1`, which cytotoxicity call is on record?
**A.** inactive

**Q.** With `C[C@@H]1CN([C@@H](C)CO)C(=O)c2cc(C#CCc3ccccc3)cnc2O[C@@H]1CN(C)C(=O)C1CCOCC1` as the molecule, how does the cytotoxicity call read?
**A.** inactive

**Q.** With `COc1ccc(NC(=O)Nc2ccc3c(c2)C(=O)N([C@@H](C)CO)C[C@@H](C)[C@@H](CN(C)C(=O)Nc2ccc(C(F)(F)F)cc2)OCCCC[C@@H](C)O3)cc1` as the molecule, how does the cytotoxicity call read?
**A.** inactive

**Q.** `CNS(=O)(=O)c1ccc(Cl)c(C(N)=O)c1` was tested. Which cytotoxicity call did it give?
**A.** inactive

**Q.** Which cytotoxicity call does the source give for `O=C(C[C@@H]1CC[C@@H]2[C@H](COC[C@@H](O)CN2C(=O)C2CC2)O1)NCc1ccncc1` here?
**A.** inactive

**Q.** Which cytotoxicity call does the source give for `CC(C)NC(=O)N(C)C[C@H]1Oc2ccc(NC(=O)Cc3ccccc3)cc2CC(=O)N([C@@H](C)CO)C[C@@H]1C` here?
**A.** inactive

**Q.** How did the cytotoxicity call turn out when `C[C@H](CO)N1C[C@H](C)[C@@H](CN(C)Cc2ccc(F)cc2)Oc2cc(C#CCN(C)C)ccc2S1(=O)=O` was run?
**A.** inactive
